# Experimental data: PubChem BioAssay AID1304 (The Scripps Research Institute Molecular Screening Center, 2008)
# Out of some 220,000 compounds screened, about 800 (0.36%) were called active. The sample as a whole holds a higher share of actives than the screen did. A number with no mark means an inactive call. No stated cut-off is given here; in the data, active means activation above about 33% (passing the limit was not always enough); inactive means the rest.
# Target: Neuropeptide Y receptor type 1 (Homo sapiens) (UniProt P25929)
# Assay: activation enhancers of human NPY-Y1 – cell-based, primary screen (AID 1304);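 further: cells stimulated with NPY at EC10 then isoproterenol at EC100; 0% = low agonist plus stimulus and 100% = saturating agonist plus stimulus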
# Details: NPY-Y1 expressing cells, potentiator/agonist activation; at 3.6 µM; active compounds read high
# Chain of Neuropeptide Y receptor type 1 (Homo sapiens) (P25929 whole entry, looked up): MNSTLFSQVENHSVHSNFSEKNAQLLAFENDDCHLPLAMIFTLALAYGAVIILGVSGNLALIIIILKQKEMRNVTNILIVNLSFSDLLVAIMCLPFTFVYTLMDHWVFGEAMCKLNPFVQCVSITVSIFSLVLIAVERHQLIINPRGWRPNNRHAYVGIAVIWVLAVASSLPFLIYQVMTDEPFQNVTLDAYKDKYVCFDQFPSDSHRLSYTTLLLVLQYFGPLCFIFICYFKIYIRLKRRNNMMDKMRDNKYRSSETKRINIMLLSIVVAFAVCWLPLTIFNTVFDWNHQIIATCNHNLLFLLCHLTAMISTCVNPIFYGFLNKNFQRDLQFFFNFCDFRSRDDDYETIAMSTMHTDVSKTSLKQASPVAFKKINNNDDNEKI
row,SMILES,activation
1,Cc1cccc(C)c1Nc1c(-c2ccccc2O)nc2ncccn12,80.8% (active)
2,Cc1nn2c(NCCN(C)C)c3c(nc2c1-c1ccccc1)CCC3,22.6%
3,O=S(=O)(Nc1ccccn1)c1cccc(S(=O)(=O)c2ccc(Cl)cc2)c1,-10.4%
4,COc1ccc(C(=O)NCC(=O)N/N=C/c2ccc([N+](=O)[O-])s2)cc1OC,6.89%
5,O=C(Nc1cccc(S(=O)(=O)Nc2ccc(Cl)cc2)c1)c1ccc2c(c1)OCCO2,43.8% (active)
6,Cc1cc([N+](=O)[O-])c(NC2CCCCC2)c([N+](=O)[O-])c1,-19.9%
7,Cc1c(CN2CCCCC2)c(O)n(CCO)c(=O)c1C#N,10.5%
8,CC1=C/C(=N\OS(=O)(=O)c2ccccc2)C=CC1=O,44.8% (active)
9,Cc1ccc(OCC(O)CN2CCN(CC(O)COc3ccc(C)cc3Cl)CC2)c(Cl)c1 (configuration not stated),6.61%
10,O=c1c(-c2ccccc2)coc2cc(O)ccc12,2.99%
11,CC(O)c1nc2c(c(=O)n(C)c(=O)n2C)n1C (configuration not stated),11.7%
12,CCOC(=O)c1c(C)nc2c(c1C)c(=O)oc1ccccc12,-22%
13,OC(COc1cccc2ccccc12)CN1CCN(c2ccccn2)CC1 (configuration not stated),50.8% (active)
14,O=C(Nc1ccc(Cl)cn1)c1ccc2c(c1)OCCO2,-6.11%
15,O=C(O)C1C2C=CC(O2)C1C(=O)NCCc1cccc(Cl)c1 (configuration not stated),1.36%
16,O=C(Nc1ccccc1C(F)(F)F)c1cc(-c2ccc(O)cc2)on1,42.6% (active)
17,CCOc1ccc(/C=N/OCC(=O)NCc2cccs2)cc1,-0.95%
18,O=C(c1cccc(S(=O)(=O)Nc2ccccc2Cl)c1)N1CCN(C(=O)c2ccco2)CC1,0.65%
19,COCCCNC(NC(=O)c1ccc(OC)cc1)C(Cl)(Cl)Cl (configuration not stated),15.6%
20,CCCCCCCCCCCCN1C(=O)CSC1c1cccnc1 (configuration not stated),5.01%
21,CCOC(=O)CN(C(=O)COc1nc(-c2ccccc2)cc(C)c1C#N)c1ccc(F)cc1,-29.2%

row,SMILES,activation
1,CC(C)OP(=O)(OC(C)C)C(Nc1ccccc1)c1cccc([N+](=O)[O-])c1 (configuration not stated),6.2%
2,CCSc1sc(CC)cc1C=O,-2.95%
3,O=S1(=O)C=C(SCCN2CCCC2)c2ccccc21,19%
4,CCS(=O)(=O)N1CCN(C(=O)c2cccs2)CC1,3.05%
5,C#CCOCCOCCOCCNc1nc(N2CCN(C(=O)[C@H](Cc3ccc(O)cc3)n3cc(C(N)CC(C)C)nn3)CC2)nc(N2CCN(C(=O)[C@H](CCC(=O)O)n3cc(C(N)[C@H](C)CC)nn3)CC2)n1 (some centres not stated),-15%
6,CSc1ccccc1C(=O)NCc1ccccc1,1.48%
7,Clc1ccc(C2=CSC3=Nc4cccc5cccc(c45)N23)cc1,-26.6%
8,Cc1cc(NC(=O)COC(=O)COc2ccc(Cl)cc2C)c([N+](=O)[O-])cc1C,-0.92%
9,CCOC(=O)C1CCN(C(=O)Nc2ccc(C)c(Cl)c2)CC1,2.62%
10,O=C(/C=C/c1cnc2ccccc2n1)NC1CCCCCC1,-3.45%
11,O=C(NC(=S)N1CCc2ccccc21)c1ccco1,5.18%
12,CCC(=O)N1c2ccccc2NC2=C(C(=O)CCC2)C1c1ccco1 (configuration not stated),19.7%
13,Oc1ccc(/C=N/Nc2ccc(C(F)(F)F)cn2)cc1O,54.9% (active)
14,Cc1ccc(-c2ccc(/C=C(\C#N)C(N)=S)o2)c([N+](=O)[O-])c1,8.63%
15,O=C(NCCCNc1ccc([N+](=O)[O-])cc1Cl)c1ccccc1F,-0.79%
16,O=C(Nc1ccc2c(c1)CCC2)c1cccc(S(=O)(=O)N2CCN(c3ccc(F)cc3)CC2)c1,24.4%
17,CC1(C)CC(=O)C=C(N2CCOCC2)C1,11.6%
18,O=c1c(/C=N/O)coc2ccc(Cl)cc12,19.5%
19,CCOC(=O)C1(S(=O)(=O)c2ccccc2)CCN(Cc2ccccc2)CC1,3.32%
20,CCC(CC)C(=O)N1CCN(c2cccc(C)c2C)CC1,-14.7%
21,CC(=O)c1ccc(-c2nnc(CCC(=O)N(C)Cc3cnc4ccccn34)o2)s1,10.1%

row,SMILES,activation
1,CCCCN1C(=S)NC[C@@H]1C(C)CC (some centres not stated),-11.4%
2,CCC(C)Cn1c(O)cc2nn(-c3nc4ccccc4s3)c(=O)c-2c1C (configuration not stated),13.9%
3,Cc1cc(C)c(NC(=O)c2oc3ccccc3c2COc2ccccc2)c(C)c1,-49.2%
4,Fc1ccc(-c2csc(-c3ccc(C4SCCS4)cc3)n2)cc1F,-5.29%
5,COc1ccc(C(=O)COC(=O)c2nn(C)c(=O)c3ccccc23)c(OC)c1,-10.6%
6,Cc1ccccc1-n1nnc2c(=O)oc3ccccc3c21,65.8% (active)
7,O=C(CC1SCCNC1=O)Nc1ccc(Cl)c(Cl)c1 (configuration not stated),8.97%
8,COc1ccc(CCn2ccc(O)c(Cc3ccc(Cl)cc3Cl)c2=O)cc1OC,-7.77%
9,COC(=O)c1c(C(=O)OC)c2n(c1C)CCS2,-0.93%
10,O=C(Nc1ccc2c(c1)CCC2)c1cccc(S(=O)(=O)Nc2ccccc2Cl)c1,54.9% (active)
11,COC(=O)c1ccc(NC(=O)CN(c2ccc(C)cc2)S(=O)(=O)c2c(C)n[nH]c2C)cc1,38.8% (active)
12,COc1ccccc1NC(=O)/C=C/C(=O)O,-17.3%
13,O=C(CSc1nnc(-c2ccncc2)n1-c1ccc(Cl)cc1)Nc1ccc(C(=O)O)cc1,-5%
14,O=C(CN1CCN(c2ccc(O)cc2)CC1)Nc1cc(S(=O)(=O)N2CCOCC2)ccc1Cl,-5.24%
15,O=C(Nc1ccccc1)Nc1ccc(C(F)(F)F)cn1,5.1%
16,C=CCOc1ccc(/C=C2\SC(=S)N(CCC(=O)O)C2=O)cc1,6.81%
17,Cc1ccn(-c2cccc(-n3ccc(C)n3)n2)n1,-27.2%
18,CC(=O)Nc1ccc(NC(=O)C(C)n2c3ccccc3c3nc(=O)cc(C)n32)cc1 (configuration not stated),-7.92%
19,NC(=O)CC[C@@H]1NC(=O)[C@H](CO)NC(=O)c2cc([N+](=O)[O-])cc(I)c2NCC[C@@H](C(N)=O)NC1=O,-22.3%
20,O=C(Cc1cccc2ccccc12)NNC(=O)Nc1ccc(Cl)cc1,5.16%
21,COCCCNC(=S)N1CCCC(c2nc3cc(C)c(C)cc3[nH]2)C1 (configuration not stated),8.07%

row,SMILES,activation
1,COc1ccccc1C(c1nnnn1C(C)(C)C)N1CCN(Cc2ccccc2)CC1 (configuration not stated),-17.5%
2,CCc1ccc2nc(Nc3ncc(C(C)=O)c(C)n3)nc(C)c2c1,9.28%
3,Cc1cc(C)c(NC(=O)C[N+](C)(C)CC(O)COc2cccc3ccccc23)c(C)c1 (configuration not stated),86.4% (active)
4,Cc1ccc(N(CC(=O)Nc2cccc(N(C)S(C)(=O)=O)c2)S(C)(=O)=O)cc1,25.3%
5,NC(=O)C1(N2CCCCC2)CCN(C(=S)Nc2ccc(Cl)cc2)CC1,-0.45%
6,Cc1ccccc1NCC(=O)N/N=C\c1ccc([N+](=O)[O-])s1,39.4% (active)
7,COc1cc(N2C(=O)CC3(CCCC3)CC2=O)cc(OC)c1OC,-14.9%
8,COc1cc(C(=O)Nc2cc(C(F)(F)F)ccc2N2CCOCC2)ccc1O,-20.3%
9,CCn1c2ccccc2c2cc(NC(=O)CNC)ccc21,-3.25%
10,O=C(c1cccs1)N1CCN(C(=O)N2CCOCC2)CC1,112% (active)
11,O=C(c1cc(-c2ccc(O)cc2)on1)N1CCCc2ccccc21,-13.9%
12,COc1ccc(NC(=O)c2nc(-n3nc(C)cc3C)ccc2Cl)cc1Cl,9.04%
13,O=C(NCCCN1CCN(Cc2ccccc2)CC1)C1CCN(S(=O)(=O)N2CCCC2)CC1,-28.8%
14,Cc1cc(/C=C2/SC(=O)N(CC(=O)N3CCCC3)C2=O)ccc1N1CCOCC1,15.8%
15,O=C(O)C1CCN(c2ccc([N+](=O)[O-])cc2[N+](=O)[O-])CC1,-10.1%
16,NC(=O)C1(N2CCCCC2)CCN(C(=O)c2ccc(C#Cc3ccccc3)o2)CC1,62.8% (active)
17,O=C(N/N=C/c1ccc([N+](=O)[O-])o1)c1cccc(S(=O)(=O)N2CCOCC2)c1,-11.9%
18,Cc1ccc(NC(=O)/C(=C/c2ccc([N+](=O)[O-])cc2)NC(=O)c2ccccc2)cc1,30.3%
19,Cc1nccn1CC(=O)N/N=C/c1ccc(O)c(O)c1,2.53%
